This passage reports Potency results from ChEMBL document CHEMBL1201862, “PubChem BioAssay data set” (2004).

Screen size: about 400,000 compounds; about 2,100 (0.53%) were called active. Another 14% or so got no clear call; they are omitted. No rule for the calls is given here. The list comes from a sample in which actives are over-represented; it also holds similar structures and randomly drawn compounds.

Chain of Ataxin-2 (Homo sapiens) (Q99700 whole entry): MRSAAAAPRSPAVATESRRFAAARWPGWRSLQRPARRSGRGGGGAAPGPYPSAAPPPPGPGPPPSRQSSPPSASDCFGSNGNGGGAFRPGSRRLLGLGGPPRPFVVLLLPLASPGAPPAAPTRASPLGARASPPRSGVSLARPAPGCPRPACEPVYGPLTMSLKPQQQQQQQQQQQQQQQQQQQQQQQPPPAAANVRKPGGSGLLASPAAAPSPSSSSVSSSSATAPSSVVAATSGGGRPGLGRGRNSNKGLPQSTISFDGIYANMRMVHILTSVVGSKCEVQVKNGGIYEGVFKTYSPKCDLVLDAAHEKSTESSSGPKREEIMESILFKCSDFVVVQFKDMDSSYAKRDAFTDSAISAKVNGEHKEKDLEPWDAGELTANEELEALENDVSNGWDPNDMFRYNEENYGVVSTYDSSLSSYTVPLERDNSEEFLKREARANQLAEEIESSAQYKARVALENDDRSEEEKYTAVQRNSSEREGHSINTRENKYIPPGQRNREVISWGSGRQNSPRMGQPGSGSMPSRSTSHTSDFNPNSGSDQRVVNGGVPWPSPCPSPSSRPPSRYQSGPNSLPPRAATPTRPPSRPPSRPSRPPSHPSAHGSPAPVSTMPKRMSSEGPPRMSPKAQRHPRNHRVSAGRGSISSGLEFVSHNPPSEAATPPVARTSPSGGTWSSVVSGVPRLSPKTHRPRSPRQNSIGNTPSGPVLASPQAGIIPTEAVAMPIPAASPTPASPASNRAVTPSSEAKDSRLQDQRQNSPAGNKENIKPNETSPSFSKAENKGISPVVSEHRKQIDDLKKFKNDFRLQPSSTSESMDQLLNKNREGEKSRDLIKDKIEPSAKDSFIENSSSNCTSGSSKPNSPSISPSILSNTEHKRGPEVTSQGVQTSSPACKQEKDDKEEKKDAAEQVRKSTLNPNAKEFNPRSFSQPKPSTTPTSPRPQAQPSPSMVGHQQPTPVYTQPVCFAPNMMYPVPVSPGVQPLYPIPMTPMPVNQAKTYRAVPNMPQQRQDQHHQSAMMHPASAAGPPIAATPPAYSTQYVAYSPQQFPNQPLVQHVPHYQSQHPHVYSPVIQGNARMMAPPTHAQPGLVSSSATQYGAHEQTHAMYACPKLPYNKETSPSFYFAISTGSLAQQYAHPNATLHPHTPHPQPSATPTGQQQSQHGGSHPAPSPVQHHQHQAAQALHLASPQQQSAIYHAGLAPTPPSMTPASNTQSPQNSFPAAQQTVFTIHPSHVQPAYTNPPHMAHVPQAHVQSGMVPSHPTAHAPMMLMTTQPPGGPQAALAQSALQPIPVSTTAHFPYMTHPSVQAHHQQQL

The assay concerns the target Ataxin-2 (Homo sapiens) (UniProt Q99700). In words: qHTS for Inhibitors of ATXN expression. The format is functional.
With `O=C(NN/C=C1\C(=O)N(Cc2ccccc2)C(=O)c2ccccc21)c1cccnc1`, the Potency entry is “inactive”. For `Cc1ccccc1NC(=O)CN1C(=O)S/C(=C\c2ccc(-c3cccc(C(=O)O)c3C)o2)C1=O` the value was “inactive”; for `CCN1CCN(c2cc(C)c3cc(NC(=O)c4cccc(OC)c4)ccc3n2)CC1`, “inactive”.

Turning to `CCc1c(C)c2cc(Cl)c(O)c(CN(CC)CC)c2oc1=O`, the Potency entry is “inactive”. Turning to `CCCN(CCC)CCCN=C(S)Nc1ccc2nc3n(c(=O)c2c1)CCCCC3`, the Potency entry was “inactive”. As to `CN(C)S(=O)(=O)c1cccc(NC(=O)CSc2cccc3cccnc23)c1`, the Potency is 39.8 µM (active).

In the case of `Cn1c2ccccc2c(=O)c2c(=O)n(C3CCCCCC3)c(C3CCCCC3)nc21`, the Potency result was “inactive”.

Consider `N#C/C(=C(/O)COC(=O)COc1cccc(Br)c1)c1nc2ccccc2[nH]1`, for which the Potency is 22.4 µM (active). Regarding `COc1ccc(Oc2ccc(/C=C/C(=O)c3ccc(O)cc3)cc2[N+](=O)[O-])cc1`, the Potency was 28.2 µM (active). For the compound `Cc1c(/N=C2\C=CC(=O)c3ccccc32)c(=O)n(-c2ccccc2)n1C`, the Potency entry was “inactive”. Regarding `CCCCN1C(=O)C2Cc3c([nH]c4ccccc34)CN2C1=S` (stereo unspecified), the Potency result is “inactive”. As to `COc1ccc(-c2csc(NC(=O)CSc3nnnn3C)n2)c(OC)c1`, the Potency result is “inactive”.

In the case of `CCN(CC)CCCNc1oc(/C=C/c2ccccc2)nc1C#N`, the Potency result was “inactive”.

For `CC[C@@H](C)[C@H](NC(=O)OC(C)(C)C)c1nnc(S(=O)(=O)Cc2cc(C)ccc2C)o1`, the Potency is 39.8 µM (active).

Regarding `COc1ccc2c3c(cccc13)C(=O)CC2`, the Potency result was “inactive”. Take `CCOCCCn1c(=N)c(C(=O)NC2CCCCC2)cc2c(=O)n3ccccc3nc21`: the Potency result is “inactive”. As for `Cc1occc1C(=O)N/N=C/c1cccc2ccccc12`, the Potency entry is “inactive”.

As to `Cc1cccc(N/N=C(\C=O)C(=O)c2ccc(Br)cc2)c1`, the Potency is 31.6 µM (active). As for `C(=N\NC1=NCCN1)/c1ccncc1`, the Potency entry is “inactive”. Turning to `Cc1cc(NC(=O)CCC(=O)N(C(C(=O)NC(C)(C)C)c2ccccc2Cl)C(C)(C)C)no1` (stereo unspecified), the Potency entry is “inactive”. Consider `CCCC(=O)NCn1nnc(-c2ccc(Cl)cc2)n1`, for which the Potency entry was “inactive”. For the compound `COc1ccc(-c2cnc(C(N)=O)c(O)n2)cc1`, the Potency result is “inactive”. For `CC(C)OC(=O)CSc1nc(Cc2ccccc2)nc2ccccc12`, the Potency result was “inactive”. Consider `CC(=O)Nc1ccc(NS(=O)(=O)c2cc(-c3cnc(C4CC4)o3)ccc2C)cc1`, for which the Potency result is “inactive”. `CN1CCc2c(sc3c2C(=O)NC(c2ccc(-c4ccc(Cl)cc4)o2)N3)C1` (stereo unspecified): the Potency result was “inactive”. The value for `COc1cccc2c1C(=O)c1c(O)c3c(c(O)c1C2=O)C[C@@](O)(C(=O)CO)C[C@@H]3O[C@H]1C[C@H](N)[C@@H](O)[C@H](C)O1` was 8.91 µM (active). Consider `Oc1c(Br)cc(Cl)cc1/C=N/c1ccc(N2CCOCC2)cc1`, for which the Potency result was “inactive”. In the case of `COc1cc(/C=N/NC(=O)Nc2cccc3nsnc23)cc(OC)c1OC`, the Potency entry was “inactive”.

As for `O=C(C=Cc1cccnc1)c1ccccc1`, the Potency was 39.8 µM (active). For `CCOC(=O)c1c(NC(=O)C(C)Sc2c[nH]c3ccccc23)sc2c1CCC2` (stereo unspecified) the value was 3.16 µM (active); for `CCCCCCNC(=O)OC12CN(C(=O)OC(C)C)N(C(=O)OC(C)C)CC1(O)CN(S(=O)(=O)c1ccc(C)cc1)C2` (stereo unspecified), 25.1 µM (active); for `N=c1n(CCO)c2ccccc2n1CCOc1ccc(Cl)cc1Cl`, 25.1 µM (active). With `COc1cc2ccc(=O)oc2c(O)c1O`, the Potency entry is “inactive”. Consider `COCOCCn1cc(CN2CCS(=O)(=O)N(Cc3ccc(-c4ccccc4)cc3)C(CC(C)C)C2=O)nn1` (stereo unspecified), for which the Potency was 39.8 µM (active). Take `CCN1CCN(c2cc(-c3ccccc3)nc3cc(-c4cccc(F)c4)nn23)CC1`: the Potency was 17.8 µM (active). In the case of `Nc1nc(-c2ccccc2)c(N=Nc2ccccc2Cl)s1`, the Potency was 31.6 µM (active).

Regarding `Oc1ccccc1/C=N/n1c(S)nnc1-c1ccccc1`, the Potency result is “inactive”. `Cc1cccn2c(=O)c3cc(C(=O)NCC4CCCO4)c(=N)n(C4CCCCC4)c3nc12` (stereo unspecified): the Potency entry was “inactive”. As to `O=c1c2ccccc2[nH]c(=S)n1Cc1ccc2c(c1)OCO2`, the Potency entry was “inactive”. On to `CCc1nnc(NC(=O)CSc2nc3c(cc2C#N)CCC3)s1`, for which the Potency entry is “inactive”. For the compound `CCOC(=O)C1=C(Cc2ccc(Cl)cc2)C(=O)c2ccccc2C1=O`, the Potency is 31.6 µM (active). Turning to `NC(=O)c1ccsc1NC(=O)COC(=O)CNC(=O)c1ccc(F)cc1`, the Potency result was “inactive”. Regarding `N#CC12COC3(CCCCC3C1(C#N)C#N)OC2=N` (stereo unspecified), the Potency entry is “inactive”. With `Cc1ccc(S(=O)(=O)CCC(=O)OCC(=O)NC(C)c2ccccc2)cc1` (stereo unspecified), the Potency entry was “inactive”.

Consider `C1=C(c2ccc(-c3ccccc3)cc2)Nc2ncnn2C1c1ccco1` (stereo unspecified), for which the Potency entry was “inactive”. As to `C#CCOCCOCCOCCNc1nc(N2CCN(C(=O)CCCCCCCCCCNC(=O)Cn3cc(CCCCCN)nn3)CC2)nc(N2CCN(C(=O)CCCCCCCCCCNC(=O)[C@@H]([C@H](C)O)n3cc(C)nn3)CC2)n1`, the Potency is 28.2 µM (active). For `Cc1c(S(=O)(=O)N2CCN(c3cccc(C(F)(F)F)c3)CC2)c(=O)n(C)c(=O)n1C`, the Potency entry is “inactive”. As to `CCCCCCN1C[C@@H](n2cc(COC(=O)c3ccccc3)nn2)[C@H](O)C[C@@H]1c1ccc(C)cc1`, the Potency was 22.4 µM (active).

As for `O=C(CCCN1C(=O)/C(=C/c2ccccc2OC(F)F)SC1=S)Nc1cccnc1`, the Potency was 20 µM (active). The value for `NC(Cc1ccccc1)c1csc(Nc2nncc3ccccc23)n1` (stereo unspecified) was “inactive”. On to `C=CCC[C@H](Cc1ccc(F)cc1)C(=O)OC[C@@H](NC(=O)[C@@H](CC=C)CC(=O)N[C@@H](CO)Cc1ccccc1)C(C)(C)C`, for which the Potency was 39.8 µM (active). For the compound `Cc1cc(N(C)Cc2ccccc2)nc2cc(O)ccc12`, the Potency result is “inactive”. For the compound `COCC(C)n1c(SCc2ccc(C(=O)OC)cc2)nc2ccccc2c1=O` (stereo unspecified), the Potency result was “inactive”. `O=C(N/N=C/c1ccc(N2CCOCC2)cc1)c1ccccc1OCCOc1ccccc1`: the Potency entry is “inactive”.

For `Cc1sc2nc(C(C)C)nc(SCC(=O)N3CCN(C(=O)c4ccco4)CC3)c2c1C`, the Potency is 39.8 µM (active). Turning to `COc1cc(/C=C2\C(=N)N3N=C(CC(=O)N4CCCCC4)SC3=NC2=O)ccc1O`, the Potency result is “inactive”. As to `CCn1cc(C(=O)N(C)Cc2ccc(OC(F)F)cc2)c(=O)c2ccc(C)nc21`, the Potency result is “inactive”. In the case of `COCCn1c(=N)c(C(=O)NCC2CCCO2)cc2c(=O)n3ccccc3nc21` (stereo unspecified), the Potency result was “inactive”. As for `COc1ccc(NC(=O)COC(=O)c2[nH]nc3ccccc23)c(OC)c1`, the Potency entry was “inactive”. As to `COc1ccc(C(=O)c2sc3nc(C)cc(-c4cccs4)c3c2N)cc1OC`, the Potency entry was “inactive”. On to `COc1ccccc1NC(=O)c1sc2nc(C)c(C(=O)Nc3ccc(Cl)cc3)c(-c3ccc(Br)cc3)c2c1N`, for which the Potency result was “inactive”. Take `CCOC(=O)c1c(CSc2ccccc2)n(C)c2cc(Br)c(OCC(O)CNC(CO)(CO)CO)cc12` (stereo unspecified): the Potency was 25.1 µM (active). For `COc1ccccc1NC(=O)C(C)Sc1nccn1C` (stereo unspecified) the value was “inactive”; for `Cn1cnnc1SCC(=O)Nc1cccc(S(=O)(=O)N2CCOCC2)c1`, “inactive”. For the compound `O=C(NNc1ccccc1Br)C(O)(c1cccc(C(F)(F)F)c1)c1cccc(C(F)(F)F)c1`, the Potency was 20 µM (active). `CCOC(=O)c1cc(C#N)c(Nc2ccccc2OC)nc1C(F)(F)F`: the Potency entry is “inactive”. For `COc1ccc2nc(NCCN=C(S)NCCCN3CCOCC3)c(C#N)cc2c1` the value was “inactive”; for `NC(=O)c1cc(-c2ccccc2)nc2ccc(Br)cc12`, “inactive”; for `CN(C)c1ccc(/C=C/c2ccc3c4ccccc4ccc3[n+]2-c2ccccc2)cc1`, 11.9 µM (active). Take `O=C1[C@H](Cc2ccccc2)NCC=CC[C@@H](c2ccc(Cl)cc2)N1Cc1ccccc1`: the Potency is 35.5 µM (active). For `Cc1ccccc1CN1CCN(C(=O)c2ccc(S(=O)(=O)NCc3ccco3)cc2)CC1` the value was “inactive”; for `O=C(/C(=C/c1ccc(Cl)cc1)c1nc2ccccc2[nH]1)c1ccccc1`, 39.8 µM (active). The value for `CC1CCC(NC(=O)CN2C(=O)C3CC=CCC3C2=O)CC1` (stereo unspecified) was “inactive”; that for `Cc1cc(C)c2cc3c(N)c(C(=O)N4CCc5ccccc5C4)sc3nc2c1` was “inactive”; that for `CC1=C(C(=O)OC(C)C)C(c2ccc(Cl)cc2)n2c(s/c(=C\c3ccc(OCC(=O)O)cc3)c2=O)=N1` (stereo unspecified) was “inactive”.

For `Cc1ccc(-c2cc(C(=O)N3CCN(c4ncccn4)CC3)c3cc(Br)ccc3n2)o1`, the Potency entry is “inactive”.

On to `Cc1cc(C)cc(OCC(O)CN2CCC(CN3C(=O)c4cccc5cccc(c45)C3=O)CC2)c1` (stereo unspecified), for which the Potency is 28.2 µM (active). With `CN(C)/C=C1\Oc2ccc3ccccc3c2C1=O`, the Potency entry was “inactive”. The value for `COc1ccc(N2C(=O)CC(Sc3nnc(-c4ccccc4F)n3C)C2=O)cc1` (stereo unspecified) was 39.8 µM (active); that for `Cc1cccc(COC[C@H](CC(C)C)N2CCN(C(=O)c3ccc(C(F)(F)F)cc3)CCC2=O)c1` was 35.5 µM (active); that for `O=C(Oc1ccc(C(=S)N2CCOCC2)cc1)c1cccc(Cl)c1` was “inactive”. Consider `O=c1cc(-c2ccccc2)c2cc(Cl)c(O)c(CN3CCOCC3)c2o1`, for which the Potency result was “inactive”. With `CCOc1ccc(NC(=O)COc2ccc(C(=O)NCCc3ccccc3)cc2)cc1`, the Potency result is “inactive”. Consider `Cc1ccc(-c2nn(-c3ccccc3)cc2/C=C(\C#N)c2cccc(C#N)c2)o1`, for which the Potency result was “inactive”.

As for `CCCS(=O)(=O)c1nnnn1-c1cccc(OC)c1`, the Potency is 35.5 µM (active). `CC(=O)/N=c1\c(C#N)cc2c(=O)n3cccc(C)c3nc2n1CCCOC(C)C`: the Potency result was “inactive”.

Turning to `Cc1ccc(C2=CC(c3ccc(C)cc3)n3ncnc3N2)cc1` (stereo unspecified), the Potency result was “inactive”. Take `CCN(C(=O)COC(=O)C1CCC(C(C)(C)C)CC1)c1c(N)n(Cc2ccccc2)c(=O)[nH]c1=O` (stereo unspecified): the Potency is 22.4 µM (active).

With `O=c1nc2c(O)cccn2c2c1c(O)nc1ccccc12`, the Potency result was “inactive”.

`Cc1ccc(-n2nnc3c(=O)n(CC(=O)N4CCOCC4)cnc32)cc1`: the Potency entry was “inactive”. For `CC(=O)Nc1nnc(COc2ccc(Cl)cc2)s1`, the Potency result is “inactive”. With `O=C1OCCN1C(=O)[C@H]1[C@H](c2ccc(F)cc2)C(c2cccc(Cl)c2)=NN1c1ccc(Br)cc1`, the Potency result was “inactive”.

Take `C/C(=N\Nc1nc2ccccc2s1)c1ccc(Br)s1`: the Potency entry is “inactive”. The value for `O=C(N/N=C/c1cccc2cccnc12)[C@H]1C[C@@H]1c1ccccc1` was “inactive”; that for `CCCOC(=O)c1ccc(Oc2coc3c(CN(CC)CC)c(O)ccc3c2=O)cc1` was “inactive”; that for `CCCCOc1ccc(C(=O)C(CN2CCOCC2)c2ccccc2)cc1` (stereo unspecified) was 39.8 µM (active).
